Experimental data published in PubChem BioAssay (Tox21).
Results filed as inconclusive are left out. A number with no mark means an inactive call. Calls come from the whole dose curve.

experiment: qHTS assay to identify small molecule agonists of the NFkB signaling pathway - cell viability counter screen (AID 1159515); conditions: NFkB-bla ME-180 viability, CellTiter-Glo luminescence, 5 h; series mostly up to 61 µM; activity, negative = cytotoxic: at the top concentration; note: nearly all actives have a fitted effect of over 55% in size
Text: National Center for Advancing Translational Sciences [NCATS]
NIH Chemical Genomics Center [NCGC]
U.S. Environmental Protection Agency [EPA]
National Institutes of Environmental Health Sciences [NIEHS]
National Toxicology Program [NTP]
U.S. Food and Drug Administration [FDA]
Transcription factors and their stimulated target gene expression play pivotal roles across many cellular processes including responses to environmental stimuli. Proper regulation of associated pathways is critical to maintain cell health and function. Constitutive activation of transcription factor pathways has been implicated in tumors as it may block cellular functions such as apoptosis and lead to invasion and metastasis. One important transcription factor that stimulates gene expression in response to cytokines, UV radiation, and other stimuli is nuclear factor-kappa B (NFkB). To measure activation of the NFkB pathway, the CellSensor NFkB-bla ME-180 cell line (Life Technologies, Carlsbad, CA) that stably expresses beta-lactamase reporter gene under the regulation of a NF-kB response element was used. This assay allows measurement of the NFkB pathway activity induced by compounds in a ME-180 cell line. This system quantitates NF-kB activity using a FRET-based assay system where beta-lactamase expression disrupts FRET, allowing for fluorescent measurement of activity. This cell line has been used to screen the Tox21 10K compound library and to identify compounds that induce the NFkB pathway activity. The cytotoxicity of the Tox21 compound library against the NFkB-bla ME-180 cell line was tested in parallel by measuring cell viability using the CellTiter-Glo assay in the same wells.
Tox21 Assay Protocol Summary:
NFkB-bla ME-180 cells were dispensed at 2,000 cells/6 uL of assay medium per well into black wall/clear-bottom 1536-well plates using a Multidrop Combi (ThermoFisher Scientific, Waltham, MA) dispenser. After the assay plates were incubated at 37 C and 5% CO2 for an overnight, 23 nL of compounds dissolved in DMSO, positive controls or DMSO only was transferred to the assay plate by a Pintool station (Kalypsys, San Diego, CA). The assay plates were incubated at 37 C and 5% CO2 for 5 hr. One uL of LiveBLAzer B/G FRET substrate (Life Technologies) was added using a Flying Reagent Dispenser (Aurora Discovery, San Diego, CA) and the plates were incubated at room temperature for 1.5 hr. Fluorescence intensity (405 nm excitation, 460 nm and 530 nm emissions) was measured using an Envision plate reader (PerkinElmer, Shelton, CT). For cytotoxicity, 3 ul/well of CellTiter-Glo reagent was added into the assay plates using an FRD. After 30 min incubation at room temperature, the luminescence intensity was measured using a ViewLux plate reader (PerkinElmer).
% is set by controls: 0 for no effect and ±100 for the full control effect.

SMILES	activity, negative = cytotoxic
CCCN(CCC)CCc1cccc2c1CC(=O)N2	-4.36%
NCCc1cnc[nH]1	1.59%
CCOC(=O)c1c(C)n(C)c2ccc(O)cc12	3.47%
CCO[Si](CCC1CCC2OC2C1)(OCC)OCC (stereo not given)	4.98%
CC(C)NCC(O)c1ccc(NS(C)(=O)=O)cc1 (stereo not given)	9.57% [at 78.8 µM]
CCCCCSCCCCC	-0.359%
CCc1cccc2c(CCO)c[nH]c12	3.9%
NCCCNCCSP(=O)(O)O	0.56% [at 6.95 µM]
CCOC(=O)CCC(C)=O	11%
Oc1ccc(C2CNCCc3c2cc(O)c(O)c3Cl)cc1 (stereo not given)	-2.63%
COc1c(N2C[C@@H]3CCCN[C@@H]3C2)c(F)cc2c(=O)c(C(=O)O)cn(C3CC3)c12	5.49%
CCCN1CCCC[C@H]1C(=O)Nc1c(C)cccc1C	3.68%
O=C(O)CCCl	10.5% [at 78.8 µM]
Cc1ccc(Cl)cc1Cl	4.79%
OC1CCCCC1c1ccccc1 (stereo not given)	-2.64%
CCCC(=O)O[C@]1(C(=O)CO)CC[C@H]2[C@@H]3CCC4=CC(=O)CC[C@]4(C)[C@H]3[C@@H](O)C[C@@]21C	-3.44%
CCC(C)C1CCCCC1=O (stereo not given)	13.9%
C[N+](C)(C)CCCCCC[N+](C)(C)C	11.7%
CCCCC/C=C\CCC=O	6.03%
CN(C)CCCN1c2ccccc2CCc2ccc(Cl)cc21	-34.2%

SMILES	activity, negative = cytotoxic
Cc1ccc(C#N)cc1	-3.33%
CC/C=C\CC/C=C/CO	12.8%
CN1C(=O)N(C)C(O)C1O (stereo not given)	12.4%
CO/N=C(/C(=O)N[C@@H]1C(=O)N2C(C(=O)OCOC(=O)C(C)(C)C)=C(C)CS[C@H]12)c1csc(N)n1	-10.4%
O=C(O)c1ccccc1OP(=O)(O)O	3.68%
C1OCOCO1	-4.96% [at 78.8 µM]
CCC(C)S (stereo not given)	6.58% [at 3.12 µM]
CC/C=C\CCOC(C)=O	7.23%
OC[C@]1(O)OC[C@@H](O)[C@H](O)[C@@H]1O	1.25%
C=C1CC[C@H]2C[C@@H]1C2(C)C	-3.15%
CCCCCCCCCCCCN(CCCCCCCCCCCC)CCCCCCCCCCCC	-6.49%
OCCOc1ccc(OCCO)cc1	-4.39% [at 78.8 µM]
COc1ccc2c(c1)CCCC2=O	6.14%
COc1ccc2c(c1)c(CC(=O)OCC(=O)O)c(C)n2C(=O)c1ccc(Cl)cc1	-0.525%
CCOC(=O)Nc1ccc(NCc2ccc(F)cc2)nc1N	-9.66%
CCCCNC(=O)NCCCC	0.987%
COC(=O)C1=C(C)NC(C)=C(C(=O)OC)C1c1ccccc1[N+](=O)[O-]	1.9%
Cc1sccc1Br	-0.872%
N=C(N)c1ccc(OCCCOc2ccc(C(=N)N)cc2)cc1	0.973%
c1cnc(N2CCN(Cc3ccc4c(c3)OCO4)CC2)nc1	4.11%
